Measured values as given in PubChem BioAssay (NCI).
About 83,000 compounds went through this panel and 20% of them were active in at least one assay; those are over-represented in the sample as a whole.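 Each cell line was grown in a 96-well plate and treated with one concentration of compound for 48 hours. Values below 10 were considered active.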 Activity calls are given as the source filed them.

What was measured:
Assay in all cases: NCI-60 one-dose screen, 48 h (100 = growth as untreated, 0 = no growth, -100 = all killed)
Settings in all cases: 10 µM unless noted
[1] = test system: HCT-15 colon
[2] = test system: HT29 colon
[3] = test system: SNB-75 CNS
[4] = test system: SNB-19 CNS
[5] = test system: U251 CNS
[6] = test system: PC-3 prostate
[7] = test system: SK-MEL-5 melanoma
[8] = test system: UACC-62 melanoma
[9] = test system: LOX IMVI melanoma
[10] = test system: SK-MEL-28 melanoma
[11] = test system: SK-MEL-2 melanoma
[12] = test system: EKVX NSCLC
[13] = test system: SN12C renal
[14] = test system: UO-31 renal
[15] = test system: TK-10 renal
[16] = test system: ACHN renal
[17] = test system: CAKI-1 renal
[18] = test system: A498 renal
[19] = test system: CCRF-CEM leukemia
[20] = test system: MOLT-4 leukemia

SMILES | growth [1] | growth [2] | growth [3] | growth [4] | growth [5] | growth [6] | growth [7] | growth [8] | growth [9] | growth [10] | growth [11] | growth [12] | growth [13] | growth [14] | growth [15] | growth [16] | growth [17] | growth [18] | growth [19] | growth [20]
Cn1c(=O)c2c(nc(Nc3cc(=O)[nH]c(=O)[nH]3)n2Cc2ccccc2)n(C)c1=O | 98.3% (inactive) | -4.46% (active) | -21% (active) | 96.9% (inactive) | 12.2% (inactive) | 92.2% (inactive) | 98.1% (inactive) | 88.3% (inactive) | 92.3% (inactive) | 101% (inactive) | -2.98% (active) | 90% (inactive) | 95.2% (inactive) | 79.5% (inactive) | 14.3% (inactive) | 100% (inactive) | 37.9% (inactive) | -13.8% (active) | 95.1% (inactive) | 92.7% (inactive)
COc1cc(OC)cc(-c2ccc(-c3ccc(C(=N)N)cn3)s2)c1 | 41.7% (inactive) | 37.2% (inactive) | 94.6% (inactive) | 92.1% (inactive) | 5.78% (active) | 69.1% (inactive) | 80.5% (inactive) | 98.2% (inactive) | 14% (inactive) | 109% (inactive) | 104% (inactive) | 95.6% (inactive) | 79.2% (inactive) | 94.2% (inactive) | 113% (inactive) | 75% (inactive) | 69.8% (inactive) | 102% (inactive) | 8.54% (active) | 49.3% (inactive)
Cc1ccc(-c2nc3nc(-c4ccccc4)nc(N4CCN(S(=O)(=O)c5ccccc5)CC4)c3o2)cc1 | 103% (inactive) | 97.7% (inactive) | -17.2% (active) | 32.9% (inactive) | 78.9% (inactive) | 96.4% (inactive) | 95% (inactive) | 101% (inactive) | 96.7% (inactive) | 106% (inactive) | 76.9% (inactive) | 96.1% (inactive) | 94.3% (inactive) | 99.2% (inactive) | 79.1% (inactive) | 72% (inactive) | 84% (inactive) | 99.3% (inactive) | 108% (inactive) | 102% (inactive)
O=C(N=Nc1c(O)[nH]c2ccccc12)Nc1ccc(Br)cc1 | 77% (inactive) | 97.6% (inactive) | 105% (inactive) | 96.5% (inactive) | 101% (inactive) | 91.9% (inactive) | 81.9% (inactive) | 79.3% (inactive) | 78% (inactive) | 89.3% (inactive) | 93.5% (inactive) | 86.6% (inactive) | 99.3% (inactive) | 66.8% (inactive) | 90% (inactive) | 83.7% (inactive) | 76.3% (inactive) | 72% (inactive) | -43.8% (active) | 90.2% (inactive)
CC[C@@H]1NC(=O)[C@H]([C@H](O)[C@H](C)C/C=C/c2ccc(CN3C(=O)C(C)=C(C)C3=O)cc2)N(C)C(=O)[C@H](C(C)C)N(C)C(=O)[C@H](CC(C)C)N(C)C(=O)[C@H](CC(C)C)N(C)C(=O)[C@@H](C)NC(=O)[C@H](C)NC(=O)[C@H](CC(C)C)N(C)C(=O)[C@H](C(C)C)NC(=O)[C@H](CC(C)C)N(C)C(=O)CN(C)C1=O | 67.8% (inactive) | 64.9% (inactive) | 72.8% (inactive) | 76.1% (inactive) | 71.2% (inactive) | 39.8% (inactive) | 60.5% (inactive) | 73.3% (inactive) | 68.6% (inactive) | 82.3% (inactive) | 81% (inactive) | 49.1% (inactive) | 83.9% (inactive) | 57.3% (inactive) | 75% (inactive) | 74.7% (inactive) | 86.3% (inactive) | 54.2% (inactive) | 63.6% (inactive) | 62.4% (inactive)
COC(=O)c1nc(-c2ccccc2)oc1S(=O)(=O)N(C)CCO | 42.5% (inactive) | 35.7% (inactive) | 95.5% (inactive) | 92.3% (inactive) | 82.7% (inactive) | 63.2% (inactive) | 96% (inactive) | 77.2% (inactive) | 71.6% (inactive) | 69.8% (inactive) | 82.1% (inactive) | 77.5% (inactive) | 87.6% (inactive) | 59.2% (inactive) | 43.9% (inactive) | 49.2% (inactive) | 54.7% (inactive) | 112% (inactive) | 16.2% (inactive) | 45.2% (inactive)
Cn1cc(-c2nc3c(F)cc4[nH]ncc4c3c3c2CCCC3)c(C(F)F)n1 | 66.6% (inactive) | 68.4% (inactive) | 57.6% (inactive) | 71.2% (inactive) | 80.5% (inactive) | 29% (inactive) | 65.4% (inactive) | 51.9% (inactive) | 62.6% (inactive) | 80.8% (inactive) | 76.7% (inactive) | 54.5% (inactive) | 66.7% (inactive) | 35.8% (inactive) | 52.3% (inactive) | 44.3% (inactive) | 37% (inactive) | 33.1% (inactive) | 4.61% (active) | 7.32% (active)
CONC1=Nc2cc(NC(N)=NCc3ccccc3)c(N(C)C3CCCCC3)cc2OC1 | 101% (inactive) | 29.5% (inactive) | 40.9% (inactive) | 68.8% (inactive) | 53.1% (inactive) | 51.1% (inactive) | 74.9% (inactive) | 70.1% (inactive) | 50.2% (inactive) | 87.9% (inactive) | 91.5% (inactive) | 62% (inactive) | 64.8% (inactive) | 75.5% (inactive) | 82.3% (inactive) | 79.1% (inactive) | 93.7% (inactive) | 82.4% (inactive) | 68.2% (inactive) | 54.2% (inactive)
COC1/C=C/OC2(C)Oc3c(C)c(O)c4c(O)c(c(C=NOC(c5ccccc5)c5ccccc5)c(O)c4c3C2=O)NC(=O)/C(C)=C/C=C/C(C)C(O)C(C)C(O)C(C)C(OC(C)=O)C1C (stereo not given) | 13.2% (inactive) | -12.1% (active) | 17.2% (inactive) | 30.8% (inactive) | 10.4% (inactive) | 9.81% (active) | 6.07% (active) | -4.64% (active) | 0.468% (active) | -7.28% (active) | -24.9% (active) | 20.4% (inactive) | 17.3% (inactive) | 27.2% (inactive) | 30.9% (inactive) | 20.3% (inactive) | 14% (inactive) | 58.5% (inactive) | 13.5% (inactive) | 5.43% (active)
C=C(CNCCc1ccc(O)cc1)[C@@H]1CC[C@]2(CO)CC[C@]3(C)[C@H](CC[C@@H]4[C@@]5(C)CCC(NCCc6ccc(O)cc6)C(C)(C)[C@@H]5CC[C@]43C)[C@@H]12 (stereo not given in full) | -86.9% (active) | -87.7% (active) | -87.3% (active) | -85.4% (active) | -88.4% (active) | -75.6% (active) | -93.5% (active) | -88% (active) | -86.3% (active) | -87.6% (active) | -84.2% (active) | -85.7% (active) | -85.1% (active) | -93.7% (active) | -92.6% (active) | -98.9% (active) | -57.7% (active) | -96.6% (active) | -43.1% (active) | -49.1% (active)
CC(=O)N1N=C(c2ccc(Nc3nc(Nc4ccc(F)cc4)nc(Nc4ccc(F)cc4)n3)cc2)CC1c1ccccc1 (stereo not given) | 89.3% (inactive) | 96.3% (inactive) | 80.1% (inactive) | 77.3% (inactive) | 85.5% (inactive) | 70% (inactive) | 69.6% (inactive) | 95.4% (inactive) | 103% (inactive) | 97.5% (inactive) | 59.9% (inactive) | 105% (inactive) | 112% (inactive) | 80.2% (inactive) | 97.6% (inactive) | 84.6% (inactive) | 114% (inactive) | 85.5% (inactive) | -14.7% (active) | 70.2% (inactive)
N=c1c2c(-c3ccccc3)c(-c3ccccc3)oc2ncn1NC(=O)c1cccnc1 | 95.6% (inactive) | 104% (inactive) | 105% (inactive) | 96.4% (inactive) | 102% (inactive) | 93.6% (inactive) | 93.4% (inactive) | 104% (inactive) | 95% (inactive) | 119% (inactive) | 111% (inactive) | 96.1% (inactive) | 102% (inactive) | 75.9% (inactive) | 112% (inactive) | 109% (inactive) | 93.8% (inactive) | 73.6% (inactive) | 84% (inactive) | 89.9% (inactive)
C=C(CN1CC=CCC1)[C@@H]1CC[C@]2(COC(C)=O)CC[C@]3(C)[C@H](CC[C@@H]4[C@@]5(C)CC[C@H](O)C(C)(C)[C@@H]5CC[C@]43C)[C@@H]12 | 101% (inactive) | 79.7% (inactive) | 98.9% (inactive) | 97.1% (inactive) | 92.8% (inactive) | 79.6% (inactive) | 99.3% (inactive) | 92.3% (inactive) | 100% (inactive) | 105% (inactive) | 104% (inactive) | 109% (inactive) | 97.8% (inactive) | 89.4% (inactive) | 113% (inactive) | 99.8% (inactive) | 107% (inactive) | 116% (inactive) | 85.4% (inactive) | 92.4% (inactive)
Cc1nc2cccc(NCCCCC(=O)NO)c2c(=O)n1-c1ccccc1 | 71.6% (inactive) | 52.1% (inactive) | 45.1% (inactive) | 65.5% (inactive) | 70.2% (inactive) | 63% (inactive) | 34.9% (inactive) | 31.8% (inactive) | 75.8% (inactive) | 58.3% (inactive) | 55.9% (inactive) | 63.8% (inactive) | 69.8% (inactive) | 56.6% (inactive) | 37.1% (inactive) | 54.3% (inactive) | 55.6% (inactive) | 48.5% (inactive) | 25.3% (inactive) | 25.1% (inactive)
